Bioassay records (PubChem BioAssay)
Platelet DG rel – modulates dense granule release in human platelets; inhibition, %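 (compounds screened at 7.5 µM in platelet-rich plasma)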; human platelet-rich plasma, SFLLRN dense granule ATP release, luminescence; 0.22% of 300,000 active;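 active = mean replicate score, as percent of positive control, at or above 50; inconclusive = mean below 50 but at least one replicate at or above 50; inactive = mean and every replicate below 50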
TPT1 inh – blocks Candida albicans tRNA 2'-phosphotransferase. recombinant caTPT1, FP RNA substrate dephosphorylation. inhibition, % at 5 µM. 0.81% of 300,000 active;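 active = inhibition above the mean of all tested compounds plus 3 SD, set per screening campaign, cut at about 24% in these data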
WT yeast gro inh – growth inhibition of WT yeast, mitochondrial fusion screen; mitochondrial fusion phenotypic screen, WT strain; inhibition, % at 10 µM; 2.1% of 190,000 active; AID 1362; in the data active = inhibition above about 58%; tested in S. cerevisiae
Rtt109 HAT inh – blocks Candida albicans Rtt109/Vps75 acetyltransferase activity. Q5AAJ8. purified Rtt109/Vps75, ThioGlo CoA-SH fluorescence, 4 h. inhibition, % at 34.9 µM. 0.16% of 330,000 active;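 active = inhibition of at least 50% in every replicate; inconclusive = best replicate reaches 50% inhibition but some replicates fall short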
Target sequence (Q5AAJ8 whole entry, looked up): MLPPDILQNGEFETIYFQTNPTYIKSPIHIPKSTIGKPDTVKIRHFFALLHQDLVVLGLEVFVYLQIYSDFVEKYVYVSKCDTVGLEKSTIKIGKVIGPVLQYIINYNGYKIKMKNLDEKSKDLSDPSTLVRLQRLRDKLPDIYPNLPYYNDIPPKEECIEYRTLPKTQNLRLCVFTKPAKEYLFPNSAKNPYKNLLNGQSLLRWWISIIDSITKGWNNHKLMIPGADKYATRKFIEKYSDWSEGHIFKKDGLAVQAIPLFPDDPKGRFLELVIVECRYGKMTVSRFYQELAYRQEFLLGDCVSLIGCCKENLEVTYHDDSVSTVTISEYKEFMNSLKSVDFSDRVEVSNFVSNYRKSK
SKKanGAS inh – SKKanGAS growth inhibition; AID 1662; 1.3% of 300,000 active; inhibition, % at 7.5 µM; S. pyogenes SKKanGAS, kanamycin growth, BacTiter-Glo, 6 h;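 active = mean replicate score, as percent of positive control median, at least 50; inconclusive = mean below 50 but one replicate at or above 50; inactive = mean and every replicate below 50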;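 also: strain carries kanamycin resistance gene driven by streptokinase promoter and grows in 40 µg/ml kanamycin; loss of luminescence reflects streptokinase promoter inhibition or plain growth inhibition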
PHOSPHO1 inh – inhibitors of human PHOSPHO1 phosphatase; Q8TCT1; recombinant PHOSPHO1, absorbance phosphatase assay; inhibition, % at 13.3 µM; 1.1% of 290,000 active; in the data active = inhibition above about 60%
Target sequence (Q8TCT1 whole entry, looked up): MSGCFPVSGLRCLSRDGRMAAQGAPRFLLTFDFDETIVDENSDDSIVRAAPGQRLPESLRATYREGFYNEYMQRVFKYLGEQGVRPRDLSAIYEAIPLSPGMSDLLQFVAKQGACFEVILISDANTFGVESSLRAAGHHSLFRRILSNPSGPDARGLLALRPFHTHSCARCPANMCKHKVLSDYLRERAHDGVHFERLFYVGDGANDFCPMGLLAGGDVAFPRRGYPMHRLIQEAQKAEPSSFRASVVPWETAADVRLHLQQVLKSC
Each line names hits and unclear results; the compound was inactive in the other large screens. Hits are enriched below; roughly 3.9% of the tested compounds scored in any of these assays.

COc1cc(/C=C/c2ccc3cccc(O)c3n2)cc(Br)c1OC	SKKanGAS inh 100 (no result: WT yeast gro inh)
CCOC(=O)Nc1sc(C)nc1-c1ccccc1	none
C(=N\Nc1nc(-c2cccnc2)nc2ccccc12)/c1ccccc1	none (no result: WT yeast gro inh, Rtt109 HAT inh)
COc1ccc(OC)c(-c2cc(C(=O)N3CCN(c4ncccn4)CC3)c3ccccc3n2)c1	none
Cc1cc(Cl)ccc1NC(=O)CSc1nnc(-c2ccncc2)n1Cc1ccco1	none
Cc1ccc(CN2CC34C=CC(O3)C(C(=O)NCc3ccc5c(c3)OCO5)C4C2=O)cc1 (centres undefined)	none
S=C(c1cn(CCOc2ccccc2)c2ccccc12)N1CCCC1	WT yeast gro inh 70.5 (no result: Platelet DG rel)
COC(=O)CN1C(c2cccc(Cl)c2)=Nc2ccc(Cl)cc2C1c1ccccc1 (centres undefined)	WT yeast gro inh 75.5
CCc1nnc(NC(=O)CSc2nnc(C3CCCCC3)n2-c2cccc(Cl)c2)s1	Rtt109 HAT inh 59
O=C(CNc1ccccc1)N/N=C/c1c(O)ccc2ccccc12	SKKanGAS inh 101 (no result: WT yeast gro inh)
O=C(CNS(=O)(=O)c1cccs1)NCCc1ccc(Cl)cc1	none (no result: WT yeast gro inh)
O=C1c2ccccc2C(O)N1CCN1CCOCC1 (centres undefined)	Platelet DG rel 53
COc1ccccc1NS(=O)(=O)c1ccc(C)c(C(=O)NCc2cccnc2)c1	none (no result: Platelet DG rel, TPT1 inh, WT yeast gro inh, SKKanGAS inh, PHOSPHO1 inh)
COC(=O)C1C(=O)NCC1c1ccccc1 (centres undefined)	WT yeast gro inh 93.8
c1c2c(cc3sc(N4CCOCC4)nc13)OCCO2	Platelet DG rel 56.7
S=c1nc2ccccc2c2nc(-c3ccccc3)[nH]n12	WT yeast gro inh 71.0, SKKanGAS inh inconclusive
CCOc1ccc(C(C)=O)cc1COC(=O)c1ccccc1C(=O)N(C)Cc1ccccc1	none (no result: Platelet DG rel, TPT1 inh, WT yeast gro inh, SKKanGAS inh, PHOSPHO1 inh)
Cc1ccc2nc(-c3ccccn3)c(NC3CCCC3)n2c1	WT yeast gro inh 74, SKKanGAS inh 96
CCN(Cc1ccccc1)S(=O)(=O)c1ccc(C(=O)N(CCCN(C)C)c2nc3cc(C)cc(C)c3s2)cc1	none (no result: WT yeast gro inh, PHOSPHO1 inh)
CC(=O)c1sc2nc(-c3ccco3)ccc2c1N	none (no result: WT yeast gro inh, Rtt109 HAT inh)
O=C(OCc1ccc(Br)cc1)c1ccncc1	Rtt109 HAT inh 57
Cc1cc(C)nc(N/N=C/c2ccccc2OCc2ccc([N+](=O)[O-])cc2)n1	none
COC(=O)c1ccc(NC(=O)Nc2ccc([N+](=O)[O-])cc2)cc1	SKKanGAS inh 51 (no result: WT yeast gro inh)
O=C(NCc1ccco1)c1c2c(nc3ccccc13)CCC2	PHOSPHO1 inh 72
COc1ccccc1Nc1nc(-c2sc(NC(=O)c3ccco3)nc2C)cs1	PHOSPHO1 inh 86
CC(C)Oc1ccc(C(=O)Nc2nnc(C3=COCCO3)o2)cc1	SKKanGAS inh 72.7 (no result: WT yeast gro inh, PHOSPHO1 inh)
O=[N+]([O-])c1cc(C(F)(F)F)ccc1NCCc1c[nH]c2ccc(O)cc12	WT yeast gro inh 79
Oc1ccc(Br)cc1-c1cc(-c2ccccc2)n[nH]1	SKKanGAS inh 80
O=C1CC(NS(=O)(=O)c2cccs2)CN1c1ccc(Cl)cc1 (centres undefined)	none (no result: WT yeast gro inh, PHOSPHO1 inh)
COc1ccc(-c2cc(C(=O)N/N=C(\C)c3ccco3)c3ccccc3n2)c(OC)c1	SKKanGAS inh 54.2 (no result: WT yeast gro inh)
COc1ccc(C2CC(=O)C=C(NCc3ccc4c(c3)OCO4)C2)cc1 (centres undefined)	PHOSPHO1 inh 61 (no result: WT yeast gro inh)
O=C(/C=C/c1ccccc1)OCCN1C(=O)c2ccccc2C1=O	none (no result: Platelet DG rel, WT yeast gro inh)
CC(C)C[C@H]1CNC(=S)N1CC1CCN(CCCC2CCCCC2)CC1	none (no result: Platelet DG rel, TPT1 inh, WT yeast gro inh, SKKanGAS inh, PHOSPHO1 inh)
Brc1ccc(-c2nc(N/N=C/c3cccnc3)c3ccccc3n2)cc1	Platelet DG rel 72.5
C=CCCC(=O)Nc1nc(C)c(-c2csc(Nc3ccc(Cl)cc3Cl)n2)s1	SKKanGAS inh inconclusive
Cc1cc(C(=O)COC(=O)c2ccc(O)cc2O)c(C)n1C(C)C	none (no result: Platelet DG rel, TPT1 inh, WT yeast gro inh, SKKanGAS inh, PHOSPHO1 inh)
O=S1(=O)N=C(Nc2ccc(O)cc2)c2ccccc21	none (no result: Rtt109 HAT inh)
O=C(OC1CCCCC1)c1ccc2c(c1)C1C=CCC1C(C(=O)O)N2 (centres undefined)	PHOSPHO1 inh 83 (no result: Platelet DG rel, TPT1 inh, Rtt109 HAT inh, SKKanGAS inh)
CCOC(=O)C1=C(CC)Nc2ccccc2N=C1NC(=O)c1cc(C)on1	none (no result: Platelet DG rel, TPT1 inh, WT yeast gro inh, SKKanGAS inh, PHOSPHO1 inh)
COc1ccc(S(=O)(=O)N2CCN(C)CC2c2ccccc2)cc1OC (centres undefined)	none (no result: Platelet DG rel, TPT1 inh, WT yeast gro inh, SKKanGAS inh, PHOSPHO1 inh)
Nc1nc(SCC(=O)C23CC4CC(CC(C4)C2)C3)n[nH]1	PHOSPHO1 inh 88.5
Cc1cc(OCC(=O)Nc2ccncc2)c(C)cc1Br	WT yeast gro inh 60
O=C(Cc1cccs1)N/N=C/c1ccco1	SKKanGAS inh 77
COc1ccc(OC)c(-c2c3cc(O)c(=O)cc-3oc3cc(O)c(O)cc23)c1	WT yeast gro inh 58 (no result: Platelet DG rel, SKKanGAS inh)
CC(C)C(=O)N1CCN(c2ccccc2NC(=S)NC(=O)/C=C/c2ccco2)CC1	none (no result: Platelet DG rel, TPT1 inh, WT yeast gro inh, SKKanGAS inh, PHOSPHO1 inh)
CS(=O)(=O)C1=NN2C(=N)/C(=C\c3ccc(OC(=O)c4ccco4)cc3)C(=O)N=C2S1	Rtt109 HAT inh 57 (no result: WT yeast gro inh)
CCc1ccc(OCC(=O)Nc2ccncc2)c(Br)c1	none (no result: WT yeast gro inh)
O=C(COC(=O)c1c[nH]c2ccccc12)Nc1cccc(F)c1	none (no result: Platelet DG rel, TPT1 inh, WT yeast gro inh, SKKanGAS inh, PHOSPHO1 inh)
O=C(CSCC(=O)Nc1ccccc1)N/N=C/c1c(O)ccc2ccccc12	none
Fc1ccc(-n2cc(-c3ccccc3)c3c(=S)nc[nH]c32)cc1	SKKanGAS inh 65 (no result: WT yeast gro inh)
COc1ccccc1NC1=C(Cl)C(=O)N(C2CCCCC2)C1=O	WT yeast gro inh 70, Rtt109 HAT inh 52
COc1ccc(N2CC(C(=O)N[C@H](C(=O)NC3CCCCC3)C(C)C)CC2=O)cc1 (some centres undefined)	none (no result: WT yeast gro inh)
O=C(COC(=O)c1cc(Br)ccc1O)c1ccc(F)cc1	none (no result: Platelet DG rel, TPT1 inh, WT yeast gro inh, SKKanGAS inh, PHOSPHO1 inh)
COc1cc(OC)c(-c2nn3c(-c4ccco4)nnc3s2)cc1OC	none (no result: Platelet DG rel, TPT1 inh, SKKanGAS inh)
COc1ccc(-c2nc(-c3cccs3)c(-c3cccs3)[nH]2)cc1O	SKKanGAS inh 60.8
CCCCCn1c(SCCc2ccccc2)nc2c1c(=O)[nH]c(=O)n2C	none
Cn1c(=O)c(NCCO)c2c3c(cccc31)C(=O)c1ccccc1-2	none
O=C(CSc1cccc[n+]1[O-])c1cc2ccccc2o1	PHOSPHO1 inh 79.4
Cc1ccccc1Nc1nnc(SCC2CCCCO2)s1 (centres undefined)	Rtt109 HAT inh 51
Cc1ccc(S(=O)(=O)N(Cc2ccccc2)Cc2ccco2)cc1	WT yeast gro inh 76
CC1Cc2ccccc2N1Cc1nc2scc(-c3cccs3)c2c(=O)[nH]1 (centres undefined)	PHOSPHO1 inh 88
CCSc1nnc(NC(=O)CCNS(=O)(=O)c2ccccc2F)s1	none (no result: WT yeast gro inh)
CCOC(=O)c1sc2nc3n(c(=O)c2c1C)CCC(C)CC3 (centres undefined)	PHOSPHO1 inh 78
